Source: PubChem BioAssay (National Center for Advancing Translational Sciences (NCATS))
Compounds with a hit are over-represented: about 10% of the library has one in this group of screens.
ALDH1A1 block: blocks purified human ALDH1A1 activity | Purified ALDH1A1, NADH fluorescence, propionaldehyde substrate | Potency, µM (series often up to 75.3 µM), for the others: top-dose activity, negative = inhibition, usual class: inhibitors | 7.3% of 220,000 active;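 also: potency is read from the fitted curve at half-maximal effect; plate controls were no enzyme wells and a reference inhibitor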
HPGD inh: inhibitors of human 15-hydroxyprostaglandin dehydrogenase (HPGD); P15428; purified HPGD, NADH fluorescence kinetic, PGE2 substrate; Potency, µM, inactives show at the top dose activity change, negative = inhibition, most hits filed as inhibitors; 4.3% of 150,000 active; AID 894; also: potency is read from the fitted curve at half-maximal effect
Target sequence (P15428 whole entry, looked up): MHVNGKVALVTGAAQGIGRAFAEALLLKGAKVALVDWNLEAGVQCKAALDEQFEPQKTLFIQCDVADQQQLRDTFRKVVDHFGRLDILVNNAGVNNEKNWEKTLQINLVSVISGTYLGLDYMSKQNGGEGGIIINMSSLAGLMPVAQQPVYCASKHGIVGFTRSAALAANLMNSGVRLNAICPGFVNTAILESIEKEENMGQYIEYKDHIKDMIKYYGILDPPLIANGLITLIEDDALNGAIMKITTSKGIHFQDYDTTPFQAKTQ
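20 nM HPGD preincubated 15 min at room temperature with compound in 50 mM Tris-HCl pH 8, 0.01% Tween 20. Started with 1 mM NAD+ and 30 uM prostaglandin E2; NADH fluorescence (360/450 nm) read 5 times over 30-s intervals, last minus first.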
Lamin A splicing: changes lamin A minigene splicing in HeLa cells; AID 1487; HeLa LMNA splicing GFP/RFP minigene ratio, 48 h; Potency, µM (series often up to 46.1 µM), for the others: at the top dose ratio change, negative = inhibition, actives largely listed as inhibitors; 0.01% of 200,000 active; active = well fitted inhibition curve with a large enough effect in the signal ratio, with a control signal flat, not every such curve was filed as active; inconclusive = small, poorly fitted or top-dose-only effect, or effect the other way, or a change in a side signal; the % refers to the signal ratio; also: potency is read from the fitted curve at half-maximal effect
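S3 HeLa stable clones carrying a lamin A-EGFP splicing minigene plus DsRed2 were seeded at 600 cells/well in Opti-MEM with 2% FBS, pin-dosed and incubated 48 h at 37°C. Acumen cytometry (488 nm) gave the GFP/RFP total-intensity ratio.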
PNC inhibitor: inhibitors of perinucleolar compartment assembly | activity change (PNC), negative = inhibition, % at 10 µM | 3.1% of 140,000 active | PC3M PTB-GFP, PNC prevalence imaging, 16 h; active compounds read low;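 active = readout at or below -70, meaning at least 70% loss of cells showing the perinucleolar compartment, a nuclear body marking cancer cells; inconclusive = readout between -30 and a set limit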;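 also: plate controls were DMSO wells for no effect and camptothecin positive control wells for full effect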
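PC3M cells stably expressing PTB-GFP, 750–1000 cells/well, treated 16 h at 37 °C with compound (23 nl of library stock), in duplicate. After paraformaldehyde fixation and Hoechst stain, imaged at 20x; PNC prevalence scored by image analysis.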
Luc counter: Kinase-Glo luciferase inhibition (counter-screen); 0.28% of 200,000 active; AID 1379; Potency, µM (series often up to 38.3 µM), for the others: at the highest dose activity change, negative = inhibition, most hits filed as inhibitors; Kinase-Glo luciferase, ATP luminescence, 8 min; Q27757; active = well fitted inhibition curve with a large enough effect; inconclusive = small, poorly fitted or top-dose-only effect; also: potency is read from the fitted curve at half-maximal effect; nearly all actives have a fitted effect of over 60% in size
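Recombinant Kinase-Glo luciferase, 10 uM ATP (linear range), luciferin; imidazole pH 7.2 / KCl / MgCl2 / Tween / BSA buffer; 8 min RT; luminescence.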
Active calls of the source: *; ? = inconclusive; · = no result given; [ ] = another dose, or the depositor's remark. Unless noted, calls follow the shape of the dose curve; as a rule, active = well fitted inhibition curve with a large enough effect (not every such curve was filed as active); inconclusive = small, poorly fitted or top-dose-only effect, or another doubt; inactive = no such curve, though single readings can be large or run the other way. Unless noted, % is scaled to controls: 0 for no effect and ±100 for the full control effect.

SMILES	ALDH1A1 block	HPGD inh	Lamin A splicing	PNC inhibitor	Luc counter
CC1CCCN(c2ccc([N+](=O)[O-])cc2C(=O)c2ccccc2)C1 (stereo not drawn)	?	-11%	0%	-100*	-2%
C=CCOc1c(Cl)cc(CNc2nccs2)cc1OC	13µM*	·	-2%[46 µM]	·	-2%
O=S1(=O)CC=C(CSC(=S)NC2CCS(=O)(=O)C2)C1 (stereo not drawn)	19µM*	·	-8%[46 µM]	·	-1%
CC(=O)NC(C)C(=O)OCC(=O)Nc1ccc(Br)cc1 (stereo not drawn)	?	-11%	0%	-6	5%
Cc1ccc(C(=O)C(C)OC(=O)c2n[nH]c(=O)c3ccccc23)cc1 (stereo not drawn)	16%	14µM*	4%	-8	0%
C[C@H]1NC(=O)NC1=O	12%[20.9 µM]	4%	?	·	2%[17.1 µM]
COc1ccc(NC2=CC(c3ccc(OC)c(OC)c3)N(c3ccc(OC)cc3)C2=O)cc1 (stereo not drawn)	14µM*	?	?	6	0%
CC(C(=O)Nc1ccc(F)c(Cl)c1)N1Cc2ccccc2C1=O (stereo not drawn)	·	·	-5%[46 µM]	·	·
Cc1ccc(CNC(=O)c2c[nH]c3ccc(S(=O)(=O)Nc4ccc(C(C)C)cc4)cc3c2=O)cc1	·	·	-26%[46 µM]	·	·
Cc1oc2c(c1C(=O)NCc1cccc(Br)c1)C1=NCCN1C=N2	·	·	4%[46 µM]	·	·
COC(=O)c1ccc2c(=O)n(-c3ccccc3F)c(=S)[nH]c2c1	16µM*	·	·	·	1%
COc1ccc(-c2cc(=O)c3ccccc3o2)cc1OC	?	?	-10%	·	-7%
COc1cc(OC)c(NC2(c3ccccc3)C(=O)c3ccccc3C2=O)cc1Cl	·	·	13%[46 µM]	·	·
CCN(CC)c1ccc(NC(=O)c2ccccc2Br)cc1S(=O)(=O)Nc1ccccc1OC	1.6µM*	2.2µM*	?	-13	0%
CC1=CC(C)(C)N(S(=O)(=O)c2ccc(C)cc2)c2ccc(C)cc21	0%	-5%	-8%	-90*	2%
CCOc1ccc(N2CCCn3c2nc2c3c(=O)n(CCc3ccccc3)c(=O)n2C)cc1	11µM*	?	-1%	23	-1%
O=C(O)CCN1C(=O)/C(=C\c2ccc(-c3nc4ccccc4s3)o2)SC1=S	?	16µM*	-3%	-17	17%
Clc1cccc(-c2cc3nc4c(c(N5CCN(c6cnccn6)CC5)n3n2)CCCC4)c1	?	?	-5%	-100*	-1%
Cc1nc2ccccn2c(=O)c1NC(=O)c1ccccc1Cl	·	·	-8%[46 µM]	·	·
Cc1ccc(NC(=S)NC(=O)c2c(-c3ccccc3Cl)noc2C)cc1	7.9µM*	-16%	-12%	23	-2%
c1coc(-c2nn3c(-c4ccco4)nnc3s2)c1	20µM*	-26%	-1%	13	-1%
Cc1nc2[nH]c(=S)[nH]c2cc1Br	18µM*	?	?	3	1%
COc1ccc(/C(O)=C2/C(=O)C(=O)N(CC3CCCO3)C2c2ccc(O)c(OC)c2)cc1 (stereo not drawn)	?	·	0%[9.22 µM]	·	0%
O=C(CN1c2ccc(Br)cc2-c2ccccc2S1(=O)=O)N1CCCCC1	·	·	13%[46 µM]	·	·
Cc1ccc(CSCCNC(=O)c2ccc(C)cc2)cc1	?	·	?	·	0%
SMILES	ALDH1A1 block	HPGD inh	Lamin A splicing	PNC inhibitor	Luc counter
CCOC(=O)c1cn(CC)c2ccc(S(=O)(=O)N3CC(C)CC(C)C3)cc2c1=O (stereo not drawn)	14%	-18%	19%	24	-2%
O=C(Nc1cccn(Cc2c(F)cccc2Cl)c1=O)NC1CCCCC1	25µM*	·	·	·	-2%
Cn1cccc1C(=O)N1CCC2(CC1)CCN(C(c1ccccc1)c1ccccc1)CC2	-1%	-1%	·	·	2%
COc1ccccc1C(=O)Nc1ccccc1SCc1cc(=O)c2ccccc2[nH]1	·	·	-6%[46 µM]	·	·
COc1ccc(Nc2ccc(C(=O)O)cc2[N+](=O)[O-])cc1	-1%	-20%	3%	11	-1%
Cc1ccccc1-c1nc(CSc2nc3c(c(=O)[nH]2)CCC3)c(C)o1	9%	4.5µM*	2%	73	0%
O=C(CCN1C(=O)C2C3C=CC(C3)C2C1=O)N1CCN(c2ccccc2F)CC1 (stereo not drawn)	?	4%	-4%	37	0%
COc1ccccc1N(C(=O)c1ccncc1)c1nc(-c2ccc([N+](=O)[O-])cc2)cs1	11µM*	-16%	?	-18	1%
Cc1ccccc1Oc1ccc(-c2nc(N)nc(N)n2)cc1	?	25µM*	?	?	-6%
COc1cccc(Nc2nc(C)cc(C)c2C#N)c1	5%	-22%	-18%	-100*	0%
CC(=O)/C(=C/c1ccc(N(C)C)cc1)C(=O)c1ccccc1	?	-19%	?	?	-1%
COC(=O)c1ccc(C(NC(=O)OCc2ccccc2)/C(F)=C/[C@@H](C)C(=O)NCc2ccc(OC)c(OC)c2)cc1 (stereo partly drawn)	?	-11%	13%	-119*	0%
Cc1cc(O)c2c(-c3ccccc3)cc(=O)oc2c1	?	-14%	-6%	?	3%
C=C(C)[C@@H]1CCC2(C(=O)O)CC[C@]3(C)[C@H](CC[C@@H]4[C@@]5(C)CCC(=O)C(C)(C)[C@@H]5CC[C@]43C)[C@@H]12 (stereo partly drawn)	8%	-14%	?	-95*	10%
COc1cccc(Oc2cn[nH]c2-c2ccc(O)cc2O)c1	?	-22%	?	-86*	-1%
Nc1nc(N)nc(CCCc2nc(N)nc(N)n2)n1	3%[13.5 µM]	-2%	·	·	-2%[7.66 µM]
O=C(/C=C/c1ccco1)NC(=S)Nc1ccccn1	?	16µM*	-2%	5	-5%
CCOC(=O)c1c(NC(=O)COC(=O)Cn2c(C(F)(F)F)nc3ccccc32)sc(C)c1C	99%	-20%	5%	?	1%
CCOC(=O)C1CCN(C(c2cccc(F)c2)c2c(O)cc(C)n(CCOC)c2=O)CC1 (stereo not drawn)	·	·	6%[46 µM]	·	·
CCOc1ccccc1NC(=O)CSc1nnnn1-c1ccccc1	16µM*	-18%	-1%	?	4%
CCOC(=O)COc1ccc(Br)cc1/C=C\c1[nH]c(=O)[nH]c(=O)c1[N+](=O)[O-]	?	16µM*	?	-16	8%
COc1ccc(NC(=S)Nc2cccc([N+](=O)[O-])c2)cc1	-3%	-7%	-5%	-9	1%
